Holding throughout (type): functional
In assay [1] the target is Solute carrier family 2, facilitated glucose transporter member 1 (Homo sapiens) (UniProt P11166). Briefly: ST_JUDE_LEISH: Cytotoxicity at 2uM final concentration against transgenic Leishmania Mexicana promastigotes LmGLUT1 that are glucose transport deficient and complemented with the human glucose transporter GLUT1. Activity is measured by DNA content using SYBR green in vitro.

Assay [2] concerns the target Hexose transporter 1 (Plasmodium falciparum) (UniProt O97467). Briefly: ST_JUDE_LEISH: Cytotoxicity at 2uM final concentration against transgenic Leishmania Mexicana promastigotes LmPfHT that are glucose transport deficient and complemented with the Plasmodium falciparum hexose transporter. Activity is measured by DNA content using SYBR green in vitro.
In assay [3] the target is Glucose transporter (Leishmania mexicana) (UniProt O61059). Briefly: ST_JUDE_LEISH: Cytotoxicity at 2uM final concentration against transgenic Leishmania Mexicana promastigotes LmGT2 that are glucose transport deficient and complemented with the L. Mexicana glucose transporter 2. Activity is measured by DNA content using SYBR green in vitro.

Sequence of Solute carrier family 2, facilitated glucose transporter member 1 (Homo sapiens) (P11166 whole entry): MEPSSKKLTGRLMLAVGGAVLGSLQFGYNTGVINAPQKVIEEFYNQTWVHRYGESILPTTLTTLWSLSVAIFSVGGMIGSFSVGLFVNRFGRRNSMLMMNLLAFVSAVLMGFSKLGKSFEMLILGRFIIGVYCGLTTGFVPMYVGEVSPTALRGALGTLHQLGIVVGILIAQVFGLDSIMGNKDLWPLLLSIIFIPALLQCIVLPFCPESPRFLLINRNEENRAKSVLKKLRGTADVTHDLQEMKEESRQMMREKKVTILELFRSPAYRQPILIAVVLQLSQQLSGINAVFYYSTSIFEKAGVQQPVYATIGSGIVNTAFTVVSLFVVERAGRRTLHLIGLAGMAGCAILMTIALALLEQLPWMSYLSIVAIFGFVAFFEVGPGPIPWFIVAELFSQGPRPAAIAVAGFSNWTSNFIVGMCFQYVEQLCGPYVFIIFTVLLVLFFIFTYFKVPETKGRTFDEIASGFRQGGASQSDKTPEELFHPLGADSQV

As a reminder, the inhibition is the relative decrease from the control value, in per cent. Consider `Cc1cccc(CCCNC(=O)CN(c2cccc(C(F)(F)F)c2)S(=O)(=O)c2ccc(C(F)(F)F)cc2)c1`, for which the inhibition in assay [1] worked out at 5.38%; in assay [2], 4.48%; in assay [3], 4.63%.
As to `CC(C)(C)c1cc(NC(=O)c2ccc(Cl)c([N+](=O)[O-])c2)cc(C(C)(C)C)c1`, the inhibition in assay [1] came out at 6.54%; in assay [2], 6.88%; in assay [3], 6.21%.
As for `CC(C)N1CCN(CCCCNc2c3ccccc3nc3ccccc23)CC1`, the figures for the inhibition in assay [1], in assay [2] and in assay [3] were 33%, 41% and 22.3%, respectively.
Turning to `CCCCCCCN1CC[C@@H](C[C@H](N)Cc2ccnc3ccc(OC)cc23)[C@@H](CC)C1`, the figures for the inhibition in assay [1], in assay [2] and in assay [3] were 0.24%, -1.97% and 0.03%, respectively.
As for `O=C(/C=C/c1ccc(Cl)c(Cl)c1)NC1CCC(CN2CCC(Cc3cc4ccccc4[nH]3)CC2)CC1` (stereo unspecified), the inhibition amounted to 4.78% in assay [1], 1.97% in assay [2] and 3.2% in assay [3].
With `NC(=O)c1cnc2cc(-c3ccncc3)cc(Nc3ccc(NC(=O)C4CCCCC4)cc3)c2c1`, the inhibition in assay [1] turned out to be 2.17%; in assay [2] it was 2.89%; in assay [3], 1.29%.
Consider `Cn1cc(-c2ccccc2C(=O)O)c(=O)c2cc(Cl)ccc21`, for which the inhibition in assay [1] worked out at 2.25%; in assay [2], 1.87%; in assay [3] it was 2.49%.
With `CN1CCN(c2cc(NC(=O)Nc3ccc(-c4ccncc4)c(Cl)c3)ccc2Br)CC1`, the inhibition in assay [1] was 10.9%; in assay [2], 8.89%; in assay [3], 10.5%.
Regarding `COc1ccc2nccc([C@@H](O)CN3CCC(NC(=O)/C=C/c4cccc(C)c4)CC3)c2c1`, the inhibition in assay [1] was 11%; in assay [2] it was 9.47%; in assay [3], 3.43%.
For `O=C(Nc1ccc2c(c1)CCCN2S(=O)(=O)c1cccs1)c1cc([N+](=O)[O-])ccc1Cl`, the figures for the inhibition in assay [1], in assay [2] and in assay [3] were 5%, 8.25% and 3.5%, respectively.
`COc1cccc(C2CCN(CCN3CCC(NC(=O)c4ccc(-c5ccc(C(F)(F)F)cc5)cc4)CC3)CC2)c1`: the inhibition was 4.19% in assay [1], 5.8% in assay [2] and 6.6% in assay [3].
Take `O=C(Nc1cccc(-c2nn3ncccc3c2-c2ccnc(Nc3cccc(-c4cnco4)c3)n2)c1)c1c(F)cccc1F`: the values for the inhibition in assay [1], in assay [2] and in assay [3] were 6.24%, 7.13% and 2.26%, respectively.
